In PubChem BioAssay AID1159580 (chemical genetic matrix, 2015):
Hit rate of the full screen: of about 5,500 compounds, about 2,000 (36%) were called active. Inconclusive results (about 18%) are left out. Cut-off read from the data, not from the text of the source: active = normalized growth mostly below about 0.91 (no sharp cut-off); inconclusive = no clear call, values can overlap the other calls; inactive = mostly above about 0.92. Some of the results follow.

Experiment: chemical genetic growth profiling, strain panel (AID 1159580);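 note: tested at 20 µM; growth read once vehicle control cultures reached saturation at 30 °C; 1 = growth at the plate median or of vehicle wells; lower values mean less growth of the strain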
Details: S. cerevisiae deletion strains, growth OD
[1] = locus YAL013W, strain DEP1, stronger effect = lower value
[2] = locus YBR229C, strain ROT2, stronger effect = lower value
[3] = locus YDL101C, strain DUN1, stronger effect = lower value
[4] = locus YGR078C, strain PAC10, stronger effect = lower value
[5] = locus YHR030C, strain SLT2, stronger effect = lower value
[6] = locus YJR043C, strain POL32, stronger effect = lower value
[7] = locus YJR075W, strain HOC1, stronger effect = lower value
[8] = locus YLR039C, strain RIC1, stronger effect = lower value
[9] = locus YMR307W, strain GAS1, stronger effect = lower value
[10] = locus YNL153C, strain GIM3, stronger effect = lower value
[11] = locus YOL006C, strain TOP1, stronger effect = lower value

Measured: normalized growth

COc1ccccc1/C=C\C(=O)O
inactive: [1] 1.02 | locus YAL021C, strain ccr4, stronger effect = lower value 1.01 | locus YAL026C, strain drs2, stronger effect = lower value 1.01 | locus YAL030W, strain snc1, stronger effect = lower value 0.988 | locus YBL061C, strain skt5, stronger effect = lower value 1 | locus YBR009C, strain hhf1, stronger effect = lower value 1 | locus YBR021W, strain FUR4, stronger effect = lower value 1.02 | locus YBR023C, strain chs3, stronger effect = lower value 1.01 | locus YBR171W, strain sec66, stronger effect = lower value 0.996 | [2] 1.02 | locus YBR231C, strain swc5, stronger effect = lower value 1.02 | locus YBR279W, strain paf1, stronger effect = lower value 1 | locus YCL011C, strain gbp2, stronger effect = lower value 0.99 | locus YCL016C, strain dcc1, stronger effect = lower value 1.01 | locus YCL029C, strain bik1, stronger effect = lower value 1.02 | locus YCL061C, strain MRC1, stronger effect = lower value 0.993 | locus YCL069W, strain vba3, stronger effect = lower value 0.996 | locus YCR088W, strain abp1, stronger effect = lower value 0.996 | locus YDL005C, strain med2, stronger effect = lower value 1 | locus YDL035C, strain GPR1, stronger effect = lower value 1.08 | locus YDL040C, strain nat1, stronger effect = lower value 0.994 | locus YDL074C, strain BRE1, stronger effect = lower value 1.19 | [3] 1.01 | locus YDL185W, strain tfp1, stronger effect = lower value 0.971 | locus YDL192W, strain arf1, stronger effect = lower value 1.04 | locus YDR001C, strain nth1, stronger effect = lower value 0.991 | locus YDR069C, strain doa4, stronger effect = lower value 1.03 | locus YDR101C, strain arx1, stronger effect = lower value 1.01 | locus YDR137W, strain rgp1, stronger effect = lower value 0.955 | locus YDR159W, strain sac3, stronger effect = lower value 1.03 | locus YDR162C, strain NBP2, stronger effect = lower value 1.05 | locus YDR195W, strain ref2 1.07 | locus YDR297W, strain sur2, stronger effect = lower value 0.994 | locus YDR318W, strain mcm21, stronger effect = lower value 1.04 | locus YDR334W, strain swr1, stronger effect = lower value 1.01 | locus YDR335W, strain msn5, stronger effect = lower value 1 | locus YDR388W, stronger effect = lower value 1 | locus YDR392W, strain spt3, stronger effect = lower value 0.793 | locus YDR502C, strain sam2, stronger effect = lower value 1.03 | locus YEL003W, strain gim4, stronger effect = lower value 0.996 | locus YEL037C, strain rad23, stronger effect = lower value 1 | locus YEL061C, strain CIN8 (second series), stronger effect = lower value 0.992 | locus YER015W, strain faa2, stronger effect = lower value 1.01 | locus YER016W, strain bim1, stronger effect = lower value 1.01 | locus YER110C, stronger effect = lower value 1.03 | locus YER111C, strain swi4, stronger effect = lower value 0.993 | locus YER155C, strain BEM2 (second series), stronger effect = lower value 0.949 | locus YER155C, strain BEM2, stronger effect = lower value 1.01 | locus YER167W, strain BCK2, stronger effect = lower value 1.01 | locus YFR010W, strain ubp6, stronger effect = lower value 1.02 | locus YGL078C, strain dbp3, stronger effect = lower value 1.02 | locus YGL086W, strain mad1, stronger effect = lower value 1.01 | locus YGL167C, strain pmr1, stronger effect = lower value 0.991 | locus YGL173C, strain kem1, stronger effect = lower value 0.998 | locus YGL227W, strain vid30, stronger effect = lower value 1 | locus YGL240W, strain doc1, stronger effect = lower value 0.981 | locus YGL248W, strain PDE1, stronger effect = lower value 1.08 | locus YGL253W, strain hxk2, stronger effect = lower value 1.01 | [4] 1.06 | locus YGR135W, strain pre9, stronger effect = lower value 1.04 | locus YGR252W, strain gcn5, stronger effect = lower value 1.15 | locus YHR013C, strain ard1, stronger effect = lower value 0.927 | locus YHR027C, strain rpn1, stronger effect = lower value 1 | [5] 1.01 | locus YHR079C, strain IRE1 (second series), stronger effect = lower value 1.03 | locus YHR094C, strain hxt1, stronger effect = lower value 0.998 | locus YHR129C, strain ARP1, stronger effect = lower value 1.03 | locus YHR142W, strain chs7, stronger effect = lower value 0.971 | locus YHR200W, strain rpn10, stronger effect = lower value 1.01 | locus YIL066C, strain RNR3, stronger effect = lower value 1.03 | locus YIL073C, strain SPO22, stronger effect = lower value 1.23 | locus YIL125W, strain kgd1, stronger effect = lower value 1.01 | locus YIR030C, strain dcg1, stronger effect = lower value 1.02 | locus YJL092W, strain hpr5, stronger effect = lower value 1 | locus YJL095W, strain BCK1 (second series), stronger effect = lower value 1.02 | locus YJL095W, strain BCK1, stronger effect = lower value 1.07 | locus YJL115W, strain asf1, stronger effect = lower value 1.02 | locus YJL129C, strain trk1, stronger effect = lower value 0.989 | locus YJL134W, strain LCB3, stronger effect = lower value 1.01 | locus YJL154C, strain vps35, stronger effect = lower value 1.01 | locus YJL164C, strain tpk1, stronger effect = lower value 0.992 | locus YJL166W, strain qcr8, stronger effect = lower value 0.98 | locus YJL168C, strain set2, stronger effect = lower value 1.04 | locus YJL187C, strain SWE1 (second series), stronger effect = lower value 1.04 | locus YJL187C, strain SWE1, stronger effect = lower value 0.991 | [6] 1.05 | [7] 1.02 | locus YKL009W, strain mrt4, stronger effect = lower value 1.03 | locus YKL068W, stronger effect = lower value 1.01 | locus YKL085W, strain MDH1 (second series), stronger effect = lower value 0.99 | locus YKL085W, strain MDH1, stronger effect = lower value 0.99 | locus YKL160W, strain elf1, stronger effect = lower value 0.986 | locus YKR001C, strain vps1, stronger effect = lower value 1.07 | locus YKR026C, strain gcn3, stronger effect = lower value 1 | locus YKR091W, strain srl3, stronger effect = lower value 0.995 | locus YLL001W, strain dnm1, stronger effect = lower value 0.993 | locus YLL026W, stronger effect = lower value 1 | locus YLL041C, strain sdh2, stronger effect = lower value 0.999 | locus YLR027C, strain aat2, stronger effect = lower value 1.01 | [8] 1.22 | locus YLR058C, strain SHM2, stronger effect = lower value 1.04 | locus YLR102C, strain apc9, stronger effect = lower value 1.01 | locus YLR221C, strain rsa3, stronger effect = lower value 0.988 | locus YLR258W, strain gsy2, stronger effect = lower value 0.987 | locus YLR262C, strain YPT6 (second series), stronger effect = lower value 0.932 | locus YLR268W, strain sec22, stronger effect = lower value 1.05 | locus YLR320W, strain mms22, stronger effect = lower value 0.942 | locus YLR330W, strain CHS5, stronger effect = lower value 1.03 | locus YLR342W, strain FKS1 (second series), stronger effect = lower value 1.05 | locus YLR342W, strain FKS1, stronger effect = lower value 0.996 | locus YLR357W, strain rsc2, stronger effect = lower value 1.02 | locus YLR370C, strain arc18, stronger effect = lower value 1 | locus YLR371W, strain rom2, stronger effect = lower value 1.02 | locus YLR384C, strain iki3, stronger effect = lower value 1.03 | locus YLR418C, strain cdc73, stronger effect = lower value 1.15 | locus YML016C, strain PPZ1, stronger effect = lower value 1.01 | locus YML032C, strain rad52, stronger effect = lower value 1.03 | locus YML120C, strain ndi1, stronger effect = lower value 0.994 | locus YML124C, strain tub3, stronger effect = lower value 1.02 | locus YMR058W, strain fet3, stronger effect = lower value 0.999 | locus YMR078C, strain ctf18, stronger effect = lower value 1.02 | locus YMR125W, strain sto1, stronger effect = lower value 1 | locus YMR129W, stronger effect = lower value 0.993 | locus YMR205C, strain PFK2, stronger effect = lower value 0.928 | locus YMR223W, strain ubp8, stronger effect = lower value 1.03 | locus YMR231W, strain pep5, stronger effect = lower value 1.01 | [9] 1.25 | locus YNL067W, strain RPL9B, stronger effect = lower value 1.01 | locus YNL071W, strain lat1, stronger effect = lower value 0.966 | [10] 1.06 | locus YNL209W, strain ssb2, stronger effect = lower value 1.01 | locus YNL233W, strain BNI4, stronger effect = lower value 1.08 | locus YNL248C, strain rpa49, stronger effect = lower value 1 | locus YNL250W, strain rad50, stronger effect = lower value 1.02 | locus YNL271C, strain bni1, stronger effect = lower value 1.01 | locus YNL298W, strain CLA4, stronger effect = lower value 1.03 | locus YNL307C, strain MCK1, stronger effect = lower value 1.02 | locus YNL322C, strain KRE1 (second series), stronger effect = lower value 0.999 | locus YNR049C, strain mso1, stronger effect = lower value 1 | locus YNR052C, strain pop2, stronger effect = lower value 1.03 | [11] 1.32 | locus YOL012C, strain htz1 1.02 | locus YOL147C, strain pex11, stronger effect = lower value 1.02 | locus YOR001W, strain rrp6, stronger effect = lower value 0.979 | locus YOR061W, strain CKA2, stronger effect = lower value 1.02 | locus YOR069W, strain VPS5, stronger effect = lower value 1.02 | locus YOR070C, strain gyp1, stronger effect = lower value 1 | locus YOR080W, strain dia2, stronger effect = lower value 1.01 | locus YOR083W, strain WHI5, stronger effect = lower value 0.994 | locus YOR106W, strain vam3, stronger effect = lower value 0.995 | locus YOR136W, strain idh2, stronger effect = lower value 1.02 | locus YOR144C, strain elg1, stronger effect = lower value 1.02 | locus YOR184W, strain ser1, stronger effect = lower value 1.05 | locus YOR265W, strain rbl2, stronger effect = lower value 0.994 | locus YOR270C, strain vph1, stronger effect = lower value 0.843 | locus YOR290C, strain snf2, stronger effect = lower value 0.952 | locus YOR316C, strain cot1, stronger effect = lower value 1.01 | locus YPL051W, strain arl3, stronger effect = lower value 0.992 | locus YPL078C, strain atp4, stronger effect = lower value 0.987 | locus YPL106C, strain sse1, stronger effect = lower value 0.987 | locus YPL240C, strain hsp82, stronger effect = lower value 1 | locus YPR119W, strain clb2, stronger effect = lower value 1.02 | locus YPR141C, strain kar3, stronger effect = lower value 0.999 | locus YPR163C, strain tif3, stronger effect = lower value 1.02 | locus YPR167C, strain met16, stronger effect = lower value 1.03 | strain wtn01, stronger effect = lower value 1.03

Brc1ccc(-c2ccn[nH]2)s1
inactive: [1] 0.978 | [2] 0.966 | [3] 0.971 | locus YDR150W, strain NUM1, stronger effect = lower value 1.02 | locus YEL061C, strain CIN8, stronger effect = lower value 0.938 | [4] 0.973 | locus YGR229C, strain SMI1, stronger effect = lower value 0.955 | [5] 0.938 | locus YHR087W, strain rtc3, stronger effect = lower value 0.993 | [6] 1 | [7] 0.971 | locus YKL190W, strain CNB1, stronger effect = lower value 0.949 | locus YLR058C, strain SHM2 (second series), stronger effect = lower value 0.963 | locus YML094W, strain GIM5, stronger effect = lower value 0.886 | locus YMR219W, strain ESC1, stronger effect = lower value 0.968 | locus YMR263W, strain SAP30, stronger effect = lower value 1.02 | [9] 0.953 | locus YNL128W, strain TEP1, stronger effect = lower value 0.94 | locus YNL298W, strain CLA4 (second series), stronger effect = lower value 0.936 | locus YNL322C, strain KRE1, stronger effect = lower value 0.97 | locus YNR030W, strain Alg12, stronger effect = lower value 0.939 | locus YPL055C, strain LGE1, stronger effect = lower value 1.07 | locus YPR135W, strain CTF4, stronger effect = lower value 0.789
active: [8] 0.703 | locus YLR085C, strain ARP6, stronger effect = lower value 0.721 | locus YLR262C, strain YPT6, stronger effect = lower value 0.67 | [10] 0.906 | [11] 0.715 | locus YPL241C, strain CIN2, stronger effect = lower value 0.525
